Measured values reported in PubChem BioAssay AID1347423 (Functional Genomics Laboratory (NCATS/FGL), 2020).
Among all 52,000 sequences or so, about 210 (0.4%) were called active. This is one part of a sample in which actives are shown more often than they occur.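 Rule for the calls: active = gene whose silencing raises cell survival under the drug, median off-target-corrected z-score across its silencing RNAs 2 or more; inactive = the rest.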

assay: Resistance to Poly (ADP-Ribose) Polymerase inhibitor: Gene Identification via Genome-wide siRNA Screen; details: mouse BRCA2 R2336H ES cells, olaparib, CellTiter-Glo viability; stronger effect = higher value
Method in brief: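 Mouse BRCA2 R2336H ES cells were reverse-transfected with siRNA (20 nM final), treated at 48 h with 500 nM olaparib, and read by CellTiter-Glo after 72 h. Scores: MAD-based z per siRNA, median per gene, seed off-target correction.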

Sequence | z-score
GAUAUAAGGACUCUUUGAATT against 4732486J07Rik | -0.212 (inactive)
GGAGGAAAGAAUGUGUAAATT against Birc3 | -0.544 (inactive)
GGCAGAGAAAAGGACCUUUTT against 2400002F11Rik | -1.69 (inactive)
CCGAAUGGAAUACCAAAUUTT against Cst8 | -0.186 (inactive)
GGCAUCUGUUAUUGAAGUGTT against Vit | 0.771 (inactive)
GGAAGAAAUAGAUGAGAAUTT against Tnmd | 0.737 (inactive)
GGUUGUGGAACUAGAAUAUTT against Wdr12 | -1.25 (inactive)
GGAGAUGGUUGGAUCAUUCTT against D10Ertd610e | 0.642 (inactive)
GGAUGUCACAACAGUUAUGTT against Otog | 1.4 (inactive)
GCAAGGUGCACCUAAAGCATT against Egr4 | -2.04 (inactive)
CCACGUGUUUGCAUUCAAATT against Gdd1 | 0.222 (inactive)
GCCUCUGAGUUGCAUGAGUTT against Ppp2r5b | 2.37 (active)
GGACUUAGACAUCCACCUCTT against 1700034O15Rik | -0.799 (inactive)
CGCUGAAAUAAAGACCAGATT against 2400010G15Rik | 1.99 (active)
GCAUCUCACUCGUAAAGGUTT against 4732406D01Rik | -0.389 (inactive)
GCCUCAGAAAAACAUCUAUTT against BC008103 | 2.16 (inactive)
GCUCAGACCAUAGUUUCUATT against A930002I21Rik | 1.53 (inactive)
CCGGGUCAGGACAAUUCAUTT against Hsd17b1 | 1.29 (active)
CUGUAAGGCGGAUAAGACCTT against 2610017I09Rik | -0.52 (inactive)
GGUACCUGUUUGUUUUACATT against Epb4.1l4b | 5.02 (inactive)
GGUUAAUGGGAAACUCUGCTT against Pias3 | 2.89 (active)
GGAAGAAAGCCAUUUGCUUTT against 4632412I24Rik | 0.766 (inactive)
GACAAAUAGUGCAGGAGGATT against 2310069N01Rik | 0.444 (inactive)
GCUUUACUUCUUCCUCAUUTT against Olfr924 | -0.698 (inactive)
GGAAUUUUUGGACAAAGUATT against Grid2 | -3.07 (active)
CGAACCUACAGAGCUCAUGTT against Rpl17 | -2.32 (inactive)
CCUUCUGGCCCAGACGAUUTT against Pxmp2 | -0.173 (inactive)

Sequence | z-score
GGGACAUACAUAUCCUCCUTT against 1300013D05Rik | 1.31 (inactive)
GGAAAAGAUACGGAAGAUUTT against Acpp | 0.216 (active)
GAGCCUUCUAAGUCUGCACTT against Hist1h2bb | 0.996 (inactive)
CCCUUGAAGAUCACUUAGCTT against Apln | 0.228 (inactive)
GGUGUCUGAAUUUGUGGCUTT against Abtb1 | 1.65 (inactive)
GCCACCCACCUAAAAUCAATT against BC025872 | 0.573 (inactive)
CGGUGAAAAACCUAUGUAUTT against 1700028P14Rik | 0.894 (inactive)
CCAAUCUCUACCGUCUCCUTT against Camp | -0.0705 (inactive)
GGGUUCAAGAGAUGAUAUUTT against Usp11 | 2.47 (active)
GGCAACUUUGUUAUAUACATT against Sh2bp1 | -0.76 (inactive)
GGUGAUCCUCAUCAUCAGUTT against 2400010G15Rik | 2.76 (active)
GGCACACGGUUUUCAUUAATT against Pcdhb5 | -0.354 (inactive)
CACUCAGCUCAAUGACCUGTT against Ifna14 | -0.514 (inactive)
GGUUGCAUCACAGCGUAUATT against Plekhe1 | 0.0124 (inactive)
GGGAGAGGCACAAAGCAUATT against Ubxd3 | 1.27 (inactive)
CCUACAUUCACCAAAAGGUTT against Usp9y | 0.561 (inactive)
CGAAGCUAAAGGAUAUAGATT against 1110025H10Rik | 0.236 (inactive)
CCUCCGUUUGAUGACUCAATT against Tcte3 | 0.671 (inactive)
GGGCUGGAAUAAACUUGUCTT against Usp15 | 1.51 (active)
GGGCAUACAUAUAACCUAUTT against Plekhc1 | 0.785 (inactive)
CCGCAUGACACGACAUGUATT against BC034097 | 2.56 (active)
GGAAGAACUUUAAAAAUGCTT against Mic2l1 | 0.477 (inactive)
GGAGACAAAUAUGAUGUAUTT against Hook1 | -1.94 (inactive)
CGAAAGUUACUCAUAGAGATT against Itga6 | 0.364 (active)
GGGAGAGUCAAAAAAAGAUTT against Khdrbs1 | 2.83 (active)
GGUGUGACACCUAAGAUGATT against AW212607 | 1.39 (inactive)
GGCCUUGAGGCUAUUCAUGTT against Stk16 | 0.0229 (inactive)

Sequence | z-score
GGAGAGGAAUGGUGUGUUATT against 4931428D14Rik | -0.16 (inactive)
CCGUCACUAUACCCAAGUUTT against Olfr802 | -3.11 (inactive)
GGAGAAGAAGCAGAGAGAATT against C530028I08Rik | -0.263 (inactive)
GGUGGGAAUGGGAAUCAGUTT against Akr1e1 | 1.57 (inactive)
GCCUCCACAUAGCUUCAACTT against 1110030H02Rik | 1.14 (inactive)
GCUGAGAGAAAGGUUCACATT against Tube1 | -1.3 (inactive)
GGACAUCCAUUCAAGGCCUTT against Rtn3 | 1.05 (inactive)
CCUUGAUGACGAAAACAUATT against Plekha2 | 0.756 (inactive)
GGUCUAUGUACUCGCCAAATT against Ptpns1 | -0.633 (inactive)
GCAGGGACCGUCUAUAACUTT against Ptprb | -0.654 (inactive)
GGAGCUAAGACAGUUUGGATT against BC022133 | -1.16 (inactive)
GGACAAGUUUCAGUGACCCTT against Zdhhc9 | -0.268 (inactive)
GGAGGAAAAAAAGUGAAGATT against Zfp339 | 0.689 (inactive)
GGUAGCUAUCAAGGUCAUCTT against Hunk | -0.704 (inactive)
GCUGUUUUAUCUCCAAUGGTT against Araf1 | 1.6 (active)
GGAAAAGGAGGUGGUACUGTT against Agc1 | 0.55 (inactive)
GCCCUAGAACUUUUGAAUUTT against Dhx15 | -1.01 (inactive)
CGAACAGUCUGUAUGGCGATT against Jak1 | 3.46 (active)
GGUACUAAACACCAACUCCTT against B230315M08Rik | 1.28 (active)
GCACCCGGCACUAGAAAAATT against Shoc2 | 0.638 (inactive)
CGCAGACAGUUUGAGGCUGTT against 1700034P14Rik | -0.696 (inactive)
GCCCAAACUCAAGCAAGUCTT against Trpm3 | -2.79 (inactive)
GGAACAUCAGGUGCAUGUGTT against Pkd1 | 1.9 (inactive)
CCAUUUAACCGUAAGACGUTT against Krtap8-2 | 0.535 (inactive)
GGAGAUGGCUUCUCUCUCGTT against Rarg | 1.37 (active)
CCUUCAUUUAUUCUACGAGTT against LOC244556 | 0.476 (inactive)
GGACCAACAUAACCUCUACTT against BC037432 | 0.0137 (inactive)

Sequence | z-score
GGAGAUAAAAGUUUCAUCUTT against Jmjd2b | 0.46 (inactive)
GGGAUACUGGUGCUUAACUTT against Abhd1 | 0.661 (inactive)
CCUUGUAUCCUUAAUCCUCTT against Ppt1 | 0.555 (inactive)
GGCCAUCAGAUAGUUUAAUTT against AW551984 | -0.3 (inactive)
GCUGCAUCCGUAGAUGUUGTT against Fthfd | -0.992 (inactive)
CCAACUCGUUAUCACUAUATT against 1700001D09Rik | -0.0393 (inactive)
GGAAGACCUGAUUGGAAAATT against Trpm1 | 0.553 (inactive)
GGAUGGUCAUAAGGAUCAATT against Gpr128 | 2.66 (active)
CGGACAUUGUUCUGUUUUCTT against Por | 1.14 (inactive)
GGAUUCACGUAAGAUUGACTT against Prlpb | 1.33 (inactive)
GCGAACAGAAAAGACCAAUTT against Col4a5 | 1.11 (inactive)
CGAAGUUCAUUCCUGUCUATT against Myf6 | -0.688 (inactive)
GGAAUUUUAGCGGAUGAUATT against Smarca3 | 1.54 (active)
GGACAGAGUUCGAUCGACUTT against BC021523 | -0.107 (inactive)
GGUAUCUUCAAGUACAUGATT against BC011426 | 0.138 (inactive)
GGCUGCCUCGAAAUUACAATT against Lamb3 | -1.79 (inactive)
GGACAAAGGUGUCAACUCCTT against Crmp1 | -0.491 (inactive)
GGAAAUCUUACAGACUGAGTT against Grid2 | 2.5 (active)
GGGAGAAGAAGAUACACCATT against Usp47 | 2.16 (active)
GGCUGUGAGAUAGAUCUAATT against E130112L23Rik | -0.595 (inactive)
GGAGUGUGAUCAAGUUCAUTT against Eya4 | 0.648 (inactive)
GCAUUCAGAAUGAGCUGACTT against Nfasc | -0.0641 (inactive)
GGACCAGGUAUUCAUGAUCTT against Sema3c | 1.79 (inactive)
GCGAUUAAUGGCAUAGUUUTT against Sara1 | -1.04 (inactive)
